Data from PubChem BioAssay (NCATS).
Values joined by “and” are separate entries in the source; they are usually repeats but may differ in a detail not shown here. Equal values may be shown once. Results filed as inconclusive are left out. Active and inactive are the calls of the source. Unless noted, calls follow the shape of the dose curve; as a rule, active = well fitted curve in the direction sought with a large enough effect; inconclusive = small, poorly fitted or top-dose-only effect, or another doubt; inactive = no such curve, though single readings can be large; an effect the other way counts as inactive or inconclusive.

Legend:
[1] = target: Mitogen-activated protein kinase 10 (Mus musculus) (UniProt Q61831); assay: JNK3 AlphaScreen Assay (AID 530; active = well fitted curve in either direction with a large enough effect, not every such curve was filed as active;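 also: kinase came from lysate of stimulated human HepG2 cells; signal reports phosphorylation of biotinylated GST-cJun 1-79 at Ser73 with 10 µM ATP; series mostly up to about 57 µM; % is scaled to controls: 0 for no effect and ±100 for the full control effect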)
How it was run: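 Phosphorylation of biotinylated GST-cJun(1-79) at Ser73 is measured by AlphaScreen proximity luminescence. Enzyme is JNK3 in HepG2 lysates activated with interleukin-1beta and tumor necrosis factor alpha; ATP is 10 uM final.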

[2] = MultiTox-Fluor Cytotoxicity Assay - LYMP1-001 - Live Cells (AID 947);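 also: 0% = DMSO only and full inhibition = tetraoctylammonium bromide control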
[3] = MultiTox-Fluor Cytotoxicity Assay - LYMP1-002 - Dead Cells (AID 960);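 also: 0% = DMSO and 100% = tetraoctylammonium bromide; nearly all actives have a fitted effect of over 60% in size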
How it was run: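 Dead-cell fluorescence (Ex/Em 485/520) after 16 h compound exposure at 37 C of LYMP1-002 lymphoblastoid cells in complete medium; AC50 by Hill equation, with data scaled between DMSO and 15 uM tetraoctylammonium bromide.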

[4] = Cell Viability - LYMP2-009 (AID 968);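 also: series mostly up to about 92 µM; cells exposed to compound for 24 h at 37 °C; 0% = DMSO alone and the full-kill end = tetraoctylammonium bromide at 92 µM; nearly all actives have a fitted effect of over 55% in size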
[5] = Cell Viability - LYMP2-012 (AID 982);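 also: cellular ATP by luciferase luminescence where a drop means cytotoxicity; cells exposed to compound for one day before reading; 0% = DMSO only and full loss = 92 µM tetraoctylammonium bromide; nearly all actives have a fitted effect of over 55% in size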
[6] = target: Estrogen receptor (Homo sapiens) (UniProt P03372); assay: qHTS assay for small molecule antagonists of estrogen receptor alpha signaling (AID 588513; active = well fitted curve in the direction sought with a large enough effect in the signal ratio, with a control signal flat, not every such curve was filed as active; the % refers to the signal ratio; also: % is scaled to controls: 0 for no effect and ±100 for the full control effect)
Sequence of Estrogen receptor (Homo sapiens) (P03372 whole entry, looked up): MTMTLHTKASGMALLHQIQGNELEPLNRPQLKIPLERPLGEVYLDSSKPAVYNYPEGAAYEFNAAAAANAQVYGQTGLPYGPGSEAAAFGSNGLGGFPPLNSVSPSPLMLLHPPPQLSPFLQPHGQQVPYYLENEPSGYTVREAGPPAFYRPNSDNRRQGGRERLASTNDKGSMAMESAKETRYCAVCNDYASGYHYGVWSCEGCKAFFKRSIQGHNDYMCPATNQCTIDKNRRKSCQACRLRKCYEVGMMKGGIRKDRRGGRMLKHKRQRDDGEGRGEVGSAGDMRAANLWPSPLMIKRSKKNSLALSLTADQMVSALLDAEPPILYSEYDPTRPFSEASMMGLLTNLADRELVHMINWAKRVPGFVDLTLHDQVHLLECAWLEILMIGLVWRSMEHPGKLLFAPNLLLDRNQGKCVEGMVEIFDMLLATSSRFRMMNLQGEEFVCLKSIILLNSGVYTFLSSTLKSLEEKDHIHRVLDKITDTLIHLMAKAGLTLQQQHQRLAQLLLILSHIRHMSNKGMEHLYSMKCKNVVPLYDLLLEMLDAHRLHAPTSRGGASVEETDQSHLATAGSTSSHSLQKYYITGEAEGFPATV
How it was run: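 Beta-lactamase reporter, antagonist mode, HEK 293 GripTite cells; 0.5nM E2 stimulus, 18 h, 37 C; CCF4 dye 2 h RT; fluorescence. IC50 and efficacy from Hill fits, normalized to E2 and DMSO.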

[7] = target: Estrogen receptor (Homo sapiens) (UniProt P03372); assay: qHTS assay for small molecule agonists of estrogen receptor alpha signaling (AID 588514; calls by dose curve;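 also: 0% = vehicle only and 100% = reference agonist; nearly all actives have a fitted effect of over 70% in size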)
How it was run: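 EC50 and efficacy came from Hill fits of beta-lactamase reporter signal (CCF4 dye, 2 h at room temperature) scaled between DMSO and 20 nM 17-beta-estradiol. Agonist mode: HEK293 ER-alpha-UAS-bla cells in charcoal/dextran-stripped serum medium, 18 h compound exposure at 37 C.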

[8] = target: Glucocorticoid receptor (Homo sapiens) (UniProt P04150); assay: qHTS assay for small molecule antagonists of glucocorticoid receptor signaling (AID 588533; active = well fitted inhibition curve with a large enough effect in the signal ratio, with a control signal flat, not every such curve was filed as active; the % refers to the signal ratio;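 also: cells stimulated with 2 nM dexamethasone as agonist; % is scaled to controls: 0 for no effect and ±100 for the full control effect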)
Sequence of Glucocorticoid receptor (Homo sapiens) (P04150 whole entry, looked up): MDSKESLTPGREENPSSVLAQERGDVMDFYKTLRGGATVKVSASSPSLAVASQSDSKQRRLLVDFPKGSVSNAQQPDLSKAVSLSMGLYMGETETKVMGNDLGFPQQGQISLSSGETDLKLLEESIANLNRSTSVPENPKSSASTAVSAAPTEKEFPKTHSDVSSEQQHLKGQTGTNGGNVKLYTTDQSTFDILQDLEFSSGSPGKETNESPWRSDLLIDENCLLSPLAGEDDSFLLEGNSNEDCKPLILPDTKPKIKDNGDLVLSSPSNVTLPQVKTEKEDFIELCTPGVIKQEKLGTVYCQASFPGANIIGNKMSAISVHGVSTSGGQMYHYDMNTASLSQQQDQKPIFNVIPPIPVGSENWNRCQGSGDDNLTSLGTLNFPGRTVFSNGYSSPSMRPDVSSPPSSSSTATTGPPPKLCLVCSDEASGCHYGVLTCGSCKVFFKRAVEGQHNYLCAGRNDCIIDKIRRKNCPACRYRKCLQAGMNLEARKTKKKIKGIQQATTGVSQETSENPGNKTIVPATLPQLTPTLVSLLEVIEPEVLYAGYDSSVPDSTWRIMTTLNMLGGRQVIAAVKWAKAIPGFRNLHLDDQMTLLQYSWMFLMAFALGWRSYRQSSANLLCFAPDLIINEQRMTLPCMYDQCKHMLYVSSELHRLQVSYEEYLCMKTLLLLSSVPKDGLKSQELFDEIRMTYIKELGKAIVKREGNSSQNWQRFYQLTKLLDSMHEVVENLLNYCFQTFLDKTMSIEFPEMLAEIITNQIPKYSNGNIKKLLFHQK
How it was run: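 Antagonist-mode qHTS: compound titrations added to GRE-bla HeLa cells, then dexamethasone 2 nM final; 18 h, 37 C. CCF4 FRET fluorescence normalized to dexamethasone and DMSO; IC50 from Hill fit.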

[9] = target: Vitamin D3 receptor (Homo sapiens) (UniProt P11473); assay: qHTS assay for small molecule antagonists of vitamin D receptor signaling (AID 588541; calls by dose curve;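 also: receptor activated by calcitriol during compound treatment; series mostly up to about 77 µM; % is scaled to controls: 0 for no effect and ±100 for the full control effect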)
Sequence of Vitamin D3 receptor (Homo sapiens) (P11473 whole entry, looked up): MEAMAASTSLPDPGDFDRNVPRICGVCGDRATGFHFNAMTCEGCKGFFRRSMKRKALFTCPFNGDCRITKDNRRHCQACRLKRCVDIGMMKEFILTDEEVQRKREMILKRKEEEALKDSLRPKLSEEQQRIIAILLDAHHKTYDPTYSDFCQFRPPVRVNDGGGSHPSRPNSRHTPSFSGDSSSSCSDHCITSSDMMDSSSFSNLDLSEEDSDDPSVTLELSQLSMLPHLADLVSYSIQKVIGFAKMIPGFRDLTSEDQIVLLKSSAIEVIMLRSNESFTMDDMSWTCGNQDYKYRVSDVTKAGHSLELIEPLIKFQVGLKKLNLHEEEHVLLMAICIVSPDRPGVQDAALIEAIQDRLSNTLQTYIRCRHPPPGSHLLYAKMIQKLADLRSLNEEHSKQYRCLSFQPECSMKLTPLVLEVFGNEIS
How it was run: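 VDR-UAS-bla HEK293T cells (2000/well, 2% charcoal-stripped FBS) were treated with titrated compounds plus 1-alpha,25-dihydroxyvitamin D3 (50 nM or 3 nM final) for 16 h at 37 C. CCF4 beta-lactamase fluorescence was read; Hill fits gave IC50.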

[10] = target: Vitamin D3 receptor (Homo sapiens) (UniProt P11473); assay: qHTS assay for small molecule agonists of vitamin D receptor signaling (AID 588543; calls by dose curve;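 also: 0% = DMSO basal and 100% = reference agonist control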)
How it was run: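 β-lactamase reporter, VDR-UAS-bla HEK293T, agonist mode. Cells plated 5 h at 37 °C, compound titration 16 h at 37 °C, CCF4 dye 2 h RT, ratio 460/530 nm. Hill fit → EC50, efficacy vs 50 nM 1α,25-(OH)2D3.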

[11] = target: Voltage-gated inwardly rectifying potassium channel KCNH2 (Homo sapiens) (UniProt Q12809); assay: qHTS Assay for Small Molecule Inhibitors of the Human hERG Channel Activity (AID 588834);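 also: top concentration of the series differs between compounds; % is scaled to controls: 0 for no effect and ±100 for the full control effect; lower thallium flux fluorescence means stronger hERG block; nearly all actives have a fitted effect of over 50% in size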
Sequence of Voltage-gated inwardly rectifying potassium channel KCNH2 (Homo sapiens) (Q12809 whole entry, looked up): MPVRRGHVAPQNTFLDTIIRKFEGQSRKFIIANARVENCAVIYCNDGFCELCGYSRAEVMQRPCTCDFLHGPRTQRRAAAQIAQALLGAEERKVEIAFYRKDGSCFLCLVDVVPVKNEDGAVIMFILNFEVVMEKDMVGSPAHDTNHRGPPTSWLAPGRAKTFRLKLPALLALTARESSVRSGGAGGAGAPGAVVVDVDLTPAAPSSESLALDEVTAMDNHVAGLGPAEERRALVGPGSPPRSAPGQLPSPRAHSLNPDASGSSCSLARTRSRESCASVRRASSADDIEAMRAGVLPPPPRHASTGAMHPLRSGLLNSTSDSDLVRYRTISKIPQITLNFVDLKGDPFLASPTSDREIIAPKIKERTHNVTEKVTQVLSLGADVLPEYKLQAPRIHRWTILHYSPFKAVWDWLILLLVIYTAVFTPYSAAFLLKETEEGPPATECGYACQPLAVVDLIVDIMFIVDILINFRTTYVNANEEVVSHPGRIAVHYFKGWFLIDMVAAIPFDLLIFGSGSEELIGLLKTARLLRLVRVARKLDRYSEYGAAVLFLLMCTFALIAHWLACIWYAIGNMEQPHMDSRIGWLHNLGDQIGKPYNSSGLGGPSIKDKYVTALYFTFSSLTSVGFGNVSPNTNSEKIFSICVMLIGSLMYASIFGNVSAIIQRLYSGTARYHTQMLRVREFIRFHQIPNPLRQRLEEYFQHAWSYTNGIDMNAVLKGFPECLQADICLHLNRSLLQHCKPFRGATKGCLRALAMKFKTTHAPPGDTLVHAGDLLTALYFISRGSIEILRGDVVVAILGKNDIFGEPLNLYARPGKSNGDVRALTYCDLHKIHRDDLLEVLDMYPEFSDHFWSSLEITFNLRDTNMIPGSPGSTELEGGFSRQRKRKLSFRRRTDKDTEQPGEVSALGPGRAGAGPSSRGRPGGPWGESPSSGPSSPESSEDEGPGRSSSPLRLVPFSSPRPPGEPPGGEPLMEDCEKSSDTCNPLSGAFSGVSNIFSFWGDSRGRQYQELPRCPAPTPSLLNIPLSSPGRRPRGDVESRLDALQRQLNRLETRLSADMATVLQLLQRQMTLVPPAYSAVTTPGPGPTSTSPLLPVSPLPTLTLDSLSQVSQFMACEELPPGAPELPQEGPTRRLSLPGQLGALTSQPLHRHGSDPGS
How it was run: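 Thallium-flux (FluxOR) read-out on FDSS: fluorescence read 10 s before and 2 min after stimulation buffer. hERG-BacMam-transduced U2OS cells, compound exposure about 10 min. AC50 by standard Hill equation.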

[12] = qHTS assay for small molecule activators of the p53 signaling pathway (AID 651743; active = well fitted activation curve with a large enough effect in the signal ratio, not every such curve was filed as active; the % refers to the signal ratio; also: series mostly up to about 92 µM; % of control where 0% means no effect); conditions: HCT-116 p53RE-bla, beta-lactamase FRET ratio, 16 h; activation: hits give high values
How it was run: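 Agonist-mode quantitative HTS in HCT-116 cells carrying a p53-response-element beta-lactamase reporter; 16 h compound treatment at 37 C, then FRET substrate loading for 2 h at room temperature and fluorescence read.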

[13] = qHTS assay for small molecule disruptors of the mitochondrial membrane potential - 1 hr assay (AID 651754; calls by dose curve; also: % is scaled to controls: 0 for no effect and ±100 for the full control effect; nearly all actives have a fitted effect of over 35% in size)
How it was run: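 Mitochondrial potential in living HepG2 cells after 1 hr compound treatment at 37C was read with Mito-MPS dye added for a further 30 min. Red aggregate and green monomer fluorescence were measured; loss of potential leaves dye as cytoplasmic monomers.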

[14] = qHTS assay for environmental chemicals that activate the Aryl hydrocarbon Receptor (AhR) signaling pathway (AID 651777); conditions: 1A2-DRE human hepatoma cells, luciferase, 24 h; activation: hits give high values; also: % of control where 0% means no effect; nearly all actives have a fitted effect of over 15% in size
How it was run: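 Luminescence read-out: One-Glo added for 30 min at RT after 24 hr compound treatment (37 C, 5% CO2) of human hepatoma cells expressing a DRE/CYP1A2 promoter–luciferase reporter; increased signal indicates AhR activation.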

[15] = target: Nuclear receptor ROR-gamma (Homo sapiens) (UniProt P51449); assay: qHTS assay for small molecule antagonists of the retinoid-related orphan receptor gamma (ROR-gamma) signaling pathway (AID 651802);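 also: CHO cells with doxycycline-induced ROR-gamma expression; luciferase reporter luminescence driven by ROR response element; series mostly up to about 92 µM; % is scaled to controls: 0 for no effect and ±100 for the full control effect; nearly all actives have a fitted effect of over 60% in size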
Sequence of Nuclear receptor ROR-gamma (Homo sapiens) (P51449 whole entry, looked up): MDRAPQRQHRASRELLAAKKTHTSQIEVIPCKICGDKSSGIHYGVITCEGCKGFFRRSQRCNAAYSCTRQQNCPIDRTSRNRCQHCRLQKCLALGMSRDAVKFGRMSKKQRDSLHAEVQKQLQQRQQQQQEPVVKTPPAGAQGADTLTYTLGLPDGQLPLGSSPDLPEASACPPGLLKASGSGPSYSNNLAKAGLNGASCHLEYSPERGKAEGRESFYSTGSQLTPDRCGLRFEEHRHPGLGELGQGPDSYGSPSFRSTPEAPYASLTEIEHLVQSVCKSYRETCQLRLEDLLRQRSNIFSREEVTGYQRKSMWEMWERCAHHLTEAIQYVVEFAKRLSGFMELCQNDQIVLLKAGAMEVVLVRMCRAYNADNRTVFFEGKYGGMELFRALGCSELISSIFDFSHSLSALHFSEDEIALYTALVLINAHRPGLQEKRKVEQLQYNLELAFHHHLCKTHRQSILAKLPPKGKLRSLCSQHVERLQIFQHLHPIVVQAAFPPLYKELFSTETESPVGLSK
How it was run: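 Luminescence (One-Glo, 30 min RT) measured 16 h after compound addition and doxycycline induction at 37C. Reporter: RORE-luciferase under TET-inducible ROR-gamma in CHO cells.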

[16] = qHTS assay for small molecule antagonists of the retinoid-related orphan receptor gamma (ROR-gamma) signaling pathway - cell viability counter screen (AID 720652; active = well fitted curve in the direction sought with a large enough effect in the repeat runs; an effect the other way counts as inactive or inconclusive)
How it was run: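 Cytotoxicity counter screen: intracellular ATP (CellTiter-Glo luminescence) measured in the doxycycline-induced CHO RORE-luciferase reporter line after 16 hr compound exposure at 37 C, 5% CO2.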

[17] = target: Nuclear receptor subfamily 1 group I member 2 (Rattus norvegicus) (UniProt Q9R1A7); assay: qHTS assay for small molecule activators of the rat pregnane X receptor (rPXR) signaling pathway (AID 651751; call rule not given here; also: 0% is about no effect); conditions: rPXR reporter cells, luciferase (One-Glo), 24 h
Sequence of Nuclear receptor subfamily 1 group I member 2 (Rattus norvegicus) (Q9R1A7 whole entry, looked up): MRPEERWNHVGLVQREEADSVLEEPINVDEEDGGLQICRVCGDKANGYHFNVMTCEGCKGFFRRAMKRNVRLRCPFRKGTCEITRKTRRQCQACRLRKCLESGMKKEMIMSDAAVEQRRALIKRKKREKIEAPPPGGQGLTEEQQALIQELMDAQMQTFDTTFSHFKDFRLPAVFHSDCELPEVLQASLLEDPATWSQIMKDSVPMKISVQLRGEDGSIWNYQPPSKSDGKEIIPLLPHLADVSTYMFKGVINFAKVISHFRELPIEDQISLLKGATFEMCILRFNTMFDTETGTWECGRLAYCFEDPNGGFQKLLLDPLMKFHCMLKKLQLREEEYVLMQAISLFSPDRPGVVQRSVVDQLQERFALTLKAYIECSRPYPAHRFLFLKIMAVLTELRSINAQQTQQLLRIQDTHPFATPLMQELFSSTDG

[18] = qHTS assay for small molecule activators of the human pregnane X receptor (PXR) signaling pathway (AID 720659; call rule not given here; also: 0% is about no effect)
[19] = target: Cytochrome P450 3A4 (Homo sapiens) (UniProt P08684); assay: qHTS Assay for Inhibitors and Substrates of Cytochrome P450 3A4 (AID 884); also: series mostly up to about 57 µM; % is scaled to controls: 0 for no effect and ±100 for the full control effect; nearly all actives have a fitted effect of over 50% in size
Sequence of Cytochrome P450 3A4 (Homo sapiens) (P08684 whole entry, looked up): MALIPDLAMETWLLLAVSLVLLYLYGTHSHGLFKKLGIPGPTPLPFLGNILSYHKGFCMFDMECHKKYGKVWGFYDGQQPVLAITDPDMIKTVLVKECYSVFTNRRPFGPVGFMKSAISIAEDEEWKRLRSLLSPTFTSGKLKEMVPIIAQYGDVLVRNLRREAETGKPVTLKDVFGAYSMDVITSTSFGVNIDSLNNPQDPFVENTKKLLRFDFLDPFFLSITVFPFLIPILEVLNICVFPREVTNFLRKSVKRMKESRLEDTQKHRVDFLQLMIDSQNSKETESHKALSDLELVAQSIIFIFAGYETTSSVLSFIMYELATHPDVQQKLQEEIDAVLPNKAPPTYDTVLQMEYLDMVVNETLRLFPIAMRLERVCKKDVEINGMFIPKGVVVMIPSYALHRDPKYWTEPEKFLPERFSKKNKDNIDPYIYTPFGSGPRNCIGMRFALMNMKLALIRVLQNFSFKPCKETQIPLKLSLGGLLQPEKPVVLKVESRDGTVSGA
How it was run: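 Luminescent readout of luciferin produced by CYP3A4 (20 nM) dealkylation of Luciferin-PPXE, 25 uM (its KM). NADPH-driven reaction ran 60 min at RT after 10 min compound preincubation; data scaled to 57 uM ketoconazole as 100% inhibition.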

[20] = target: Peroxisome proliferator-activated receptor delta (Homo sapiens) (UniProt Q03181); assay: qHTS assay for small molecule agonists of peroxisome proliferator-activated receptor delta signaling (AID 588534; calls by dose curve;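 also: 0% = DMSO basal wells and 100% = positive control agonist at 10 µM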)
Sequence of Peroxisome proliferator-activated receptor delta (Homo sapiens) (Q03181 whole entry, looked up): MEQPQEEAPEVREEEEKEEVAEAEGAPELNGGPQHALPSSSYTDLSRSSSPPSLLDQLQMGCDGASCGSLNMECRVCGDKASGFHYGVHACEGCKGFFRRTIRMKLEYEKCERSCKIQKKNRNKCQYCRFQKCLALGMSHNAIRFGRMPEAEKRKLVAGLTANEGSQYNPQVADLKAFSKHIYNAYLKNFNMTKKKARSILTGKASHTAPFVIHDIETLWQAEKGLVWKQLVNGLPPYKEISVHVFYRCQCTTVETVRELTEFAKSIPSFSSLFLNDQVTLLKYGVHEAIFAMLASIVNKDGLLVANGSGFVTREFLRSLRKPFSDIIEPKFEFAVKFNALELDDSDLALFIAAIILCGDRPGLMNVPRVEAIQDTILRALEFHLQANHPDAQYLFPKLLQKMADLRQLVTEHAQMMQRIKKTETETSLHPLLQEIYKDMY
How it was run: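 Agonist-mode beta-lactamase reporter readout (CCF4 dye, 2 h at RT) after 18 h at 37 °C exposure to a titration; Hill-equation fitting gave EC50 and maximal response.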

CCN(CC)c1ccccc1
inactive: outcome [1] | Potency [2] | Potency [3] | Potency [4] | Potency [5] | Potency [6] | Potency [7] | Potency [8] | outcome [9] | outcome [10] | Potency [11] | activation [12] 0.724% | Potency [13] | activation [14] -0.415% | Potency [15] | Potency [16] | max response [17] -0.145% | outcome [18]

CCOP(=S)(OCC)SCSC(C)(C)C
inactive: Potency [19] | Potency [2] | Potency [3] | Potency [4] | Potency [5] | Potency [6] | Potency [7] | outcome [20] | outcome [9] | outcome [10] | activation [12] 3.78% and -1.22% | Potency [13] | activation [14] 0.254% and 2.38% | Potency [16] | max response [17] 3.05% and 5.9%

C=CCOC(C)=O
inactive: outcome [1] | Potency [19] | Potency [2] | Potency [3] | Potency [4] | Potency [5] | Potency [6] | Potency [7] | Potency [8] | outcome [9] | outcome [10] | Potency [11] | activation [12] -2.44% | Potency [13] | activation [14] -0.904% | Potency [15] | Potency [16] | max response [17] -1.67% | outcome [18]

ClC(Cl)(Cl)c1ccccc1
inactive: outcome [1] | Potency [19] | Potency [2] | Potency [3] | Potency [4] | Potency [5] | Potency [6] | Potency [7] | Potency [8] | outcome [20] | outcome [9] | outcome [10] | Potency [11] | activation [12] -3.47% and -2.04% | Potency [13] | activation [14] -0.334% and -0.126% | Potency [15] | Potency [16] | max response [17] 1.62% and -4.94% | outcome [18]

O=[N+]([O-])c1cccc2ccccc12
inactive: outcome [1] | Potency [19] | Potency [2] | Potency [3] | Potency [4] | Potency [5] | Potency [6] | Potency [7] | outcome [20] | Potency [11] | activation [12] -1.88% and -1.02% | Potency [13] | activation [14] 0.626% and 5.73% | Potency [15] | max response [17] 5.16% and 1.63% | outcome [18]

C[C@H]1CN(C2CCC(C#N)(c3ccc(F)cc3)CC2)CC[C@@]1(C(=O)O)c1ccccc1 (some centres not stated)
inactive: outcome [1]

C=CCOC(=O)c1ccccc1N
inactive: outcome [1] | Potency [19] | Potency [2] | Potency [3] | Potency [4] | Potency [5] | Potency [6] | Potency [7] | Potency [8] | outcome [20] | outcome [9] | outcome [10] | Potency [11] | Potency [13] | Potency [15] | Potency [16] | max response [17] 4.98% | outcome [18]
